# According to PubChem BioAssay:
# The source made the active and inactive calls. Unless noted, no stated cut-off is given here; in the data, active means inhibition above about 80%; inactive means the rest.
# Tests used:
# [1] = sensitizers of A549 cells to miR-34 induction, primary screen, imaging, A549 dox-inducible miR-34, nuclei and caspase counts (AID 1347080;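 active means compounds whose cell count with miR-34 switched on is under 0.7 times the count with it off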); conditions: A549 miR-34 inducible, Hoechst nuclei count, 48 h
# [2] = survival rescue of mitochondrial mutant cells in low glucose, primary screen, MELAS cybrids, Rieske KO mouse fibroblasts, CellTiter-Glo (AID 1508586;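 active means mean z-score across replicates of 1.96 or higher in either the MELAS or the Rieske mutant cell line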;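 further: z relative to plate mean and SD of compound and empty wells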)
# [3] = LFS_MB_P medulloblastoma growth inhibition, cell-based, chromothripsis tumors, cisplatin or BGB combos (AID 1671449); conditions: LFS_MB_P medulloblastoma cells;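 further: cells exposed for 96 hours; 0% = vehicle DMSO and 100% = killing by high DMSO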
# [4] = HDN33 neuroblastoma growth inhibition, cell-based, chromothripsis tumors, cisplatin or BGB combos (AID 1671450); conditions: HDN33 neuroblastoma cells, stronger effect = higher value;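 further: cells exposed to compound for four days; 0% = vehicle DMSO and 100% = cell killing by high DMSO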
# [5] = ICB984 medulloblastoma cell growth inhibition, synergistic combos for chromothripsis tumors, cisplatin or BGB combos (AID 1671451; call rule not given here;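 further: cells exposed for 96 hours before readout; 0% = vehicle DMSO and 100% = killing by high DMSO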); conditions: ICB984 medulloblastoma cells, drug combinations, stronger effect = higher value
# [6] = LFS_MB_1R medulloblastoma cell growth inhibition, synergistic combos for chromothripsis tumors, cisplatin or BGB combos (AID 1671452); conditions: LFS_MB_1R medulloblastoma cells, stronger effect = higher value;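 further: cells exposed for 96 hours before readout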
# [7] = HTB85 osteosarcoma cell growth inhibition, synergistic combos for chromothripsis tumors, BGB or cisplatin IC20 combos (AID 1671453); conditions: HTB85 osteosarcoma cells, drug combinations, stronger effect = higher value;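 further: cells exposed for 96 hours before readout; 0% = vehicle DMSO and 100% = high DMSO killing control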
# [8] = CRL2098 osteosarcoma cell growth inhibition, synergistic combos for chromothripsis tumors, BGB or cisplatin IC20 combos (AID 1671454); conditions: CRL2098 osteosarcoma cells, drug combinations, stronger effect = higher value;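 further: cells exposed for 96 h before readout; 0% = vehicle DMSO and 100% = killing by high DMSO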
# [9] = HD-MB03 medulloblastoma cell growth inhibition, synergistic combos for chromothripsis tumors, BGB or cisplatin IC20 combos (AID 1671455; in the data active means inhibition above about 83%;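 further: 0% = vehicle DMSO and 100% = high DMSO as cytotoxic control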); conditions: HD-MB03 medulloblastoma cells, stronger effect = higher value
# [10] = UWB1.289 ovarian carcinoma cell growth inhibition, synergistic combos for chromothripsis tumors, BGB or cisplatin combos (AID 1671456); conditions: UWB1.289 ovarian carcinoma cells, stronger effect = higher value;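 further: cells exposed to compound for four days; 0% = vehicle DMSO and 100% = killing by high DMSO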
# [11] = LFS_MB_2R medulloblastoma cell growth inhibition, synergistic combos for chromothripsis tumors, cisplatin combos (AID 1671457); conditions: LFS_MB_2R medulloblastoma cells, stronger effect = higher value;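 further: cells exposed to compound for four days before readout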
# [12] = MDA-MB-436 breast carcinoma cell growth inhibition, synergistic combos for chromothripsis tumors, BGB or cisplatin combos (AID 1671458; call rule not given here;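 further: cells exposed for 96 hours; 0% = vehicle DMSO and 100% = killing by high DMSO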); conditions: MDA-MB-436 breast carcinoma growth inhibition, drug combinations, stronger effect = higher value
# [13] = UWB1.289_BRCA1 ovarian cancer growth, cell-based, BGB or cisplatin combinations (AID 1671459); conditions: UWB1.289 BRCA1 ovarian carcinoma, drug combinations, stronger effect = higher value
# [14] = human astrocyte viability loss, single and combined drugs, cytotoxicity control for chromothriptic childhood tumor combination screen, cell-based, BGB or cisplatin IC20 combos (AID 1671460); conditions: Human astrocytes, drug combinations, stronger effect = higher value;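 further: cells exposed to compounds for 96 hours before viability readout; 0% = vehicle and 100% = killing control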
# [15] = growth inhibition of BT084 medulloblastoma cells, cell-based, ICGC_MB145, cisplatin and BGB IC40 combos (AID 1671461); conditions: drug combinations, stronger effect = higher value;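 further: cells exposed to drugs for 96 hours; 0% = vehicle DMSO and 100% = high DMSO full killing control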
# [16] = growth inhibition of RCMB18 medulloblastoma cells, cell-based, cisplatin and BGB IC40 combos (AID 1671462); conditions: stronger effect = higher value;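 further: cells exposed to compound for four days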
# [17] = growth inhibition of CRL1545 osteosarcoma cells, cell-based, cisplatin and BGB IC20 combos (AID 1671464); conditions: stronger effect = higher value;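 further: cells exposed to compound for 96 hours before readout; 0% = vehicle DMSO and 100% = high DMSO killing control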
# [18] = stronger effect = lower value, cell number ratio, induced over uninduced
# [19] = measured here: relative caspase fold change +Dox/-Dox
# [20] = measured here: total cells with miR-34 induction, stronger effect = lower value
# [21] = measured here: total cells without miR-34 induction
# [22] = MELAS cybrid survival, CellTiter-Glo 48 h, stronger effect = higher value
# [23] = Rieske KO mouse fibroblast survival, CellTiter-Glo 72 h
# [24] = at 0.5 µM, stronger effect = higher value
# [25] = measured here: combination with BGB IC20, at 0.005 µM
# [26] = measured here: combination with BGB IC40, at 0.005 µM
# [27] = measured here: combination with BGB IC40, at 0.05 µM
# [28] = measured here: combination with cisplatin, at 0.5 µM, stronger effect = higher value
# [29] = measured here: combination with cisplatin, at 5 µM, stronger effect = higher value
# [30] = measured here: with BGB IC20 combination, at 0.5 µM
# [31] = measured here: with cisplatin IC20 combination, at 0.5 µM
# [32] = measured here: 5 uM single agent, at 5 µM
# [33] = measured here: combination with cisplatin, at 0.5 µM
# [34] = measured here: combination with cisplatin, at 5 µM
# [35] = measured here: with BGB IC20, at 0.5 µM
# [36] = measured here: with BGB IC20, at 5 µM
# [37] = measured here: with cisplatin IC20, at 0.5 µM
# [38] = measured here: with cisplatin IC20, at 5 µM
# [39] = measured here: combination with BGB at IC20, at 0.5 µM
# [40] = measured here: combination with cisplatin at IC20, at 0.5 µM
# [41] = measured here: combo with BGB at IC20, at 0.5 µM
# [42] = measured here: combo with cisplatin at IC20, at 0.5 µM
# [43] = measured here: inhibition with BGB combination, at 0.05 µM
# [44] = measured here: inhibition with cisplatin combination, at 0.05 µM
# [45] = measured here: BGB combination, at 0.5 µM
# [46] = measured here: BGB combination, at 5 µM
# [47] = measured here: cisplatin combination, at 0.5 µM
# [48] = measured here: cisplatin combination, at 5 µM
# [49] = BGB combination, concentration series, at 5 µM
# [50] = cisplatin combination, concentration series, at 5 µM
# [51] = measured here: combo with BGB IC20, at 0.5 µM
# [52] = measured here: combo with cisplatin IC20, at 0.5 µM
# [53] = cisplatin combination, at 0.5 µM
# [54] = measured here: BGB IC40 combination 0.05 uM, at 0.05 µM
# [55] = measured here: BGB IC40 combination, at 0.05 µM
smiles,measurement,setting,value
CC1OC(n2cc(F)c(=O)[nH]c2=O)C(O)C1O (stereo not drawn),fold change,[1]; [18],0.451 (active)
same,fold change,[1]; [19],2.09
same,cell count,[1]; [20],2920
same,cell count,[1]; [21],6480
same,z-score,[2]; [22],-0.306 (inactive)
same,z-score,[2]; [23],0.652
same,inhibition,[3]; [24],-9.42% (inactive)
same,inhibition,[3]; [25],-7.8%
same,inhibition,[3]; [26],-40.7%
same,inhibition,[3]; [27],-29.6%
same,inhibition,[3]; [28],-29.8%
same,inhibition,[3]; [29],-27.3%
same,inhibition,"[4]; BGB combo, at 5 µM",-8.24%
same,inhibition,[4]; at 0.5 µM,-30.6% (inactive)
same,inhibition,"[4]; cisplatin combo, at 5 µM",-12.9%
same,inhibition,[4]; [30],-22.1%
same,inhibition,[4]; [31],-19.8%
same,inhibition,"[4]; single agent, at 5 µM",-20.3%
same,inhibition,"[5]; BGB IC20 combo, at 0.005 µM",-5.88%
same,inhibition,"[5]; BGB IC40 combo, at 0.005 µM",-26.6%
same,inhibition,"[5]; BGB IC40 combo, at 0.05 µM",-7.54%
same,inhibition,[5]; at 0.5 µM,-15.5% (inactive)
same,inhibition,"[5]; cisplatin combo, at 0.05 µM",-10.5%
same,inhibition,"[5]; cisplatin combo, at 0.5 µM",-3.76%
same,inhibition,"[5]; cisplatin combo, at 5 µM",-40.8%
same,inhibition,[5]; [32],-21.2%
same,inhibition,[6]; at 0.5 µM,-23.1% (inactive)
same,inhibition,[6]; [27],-35.1%
same,inhibition,[6]; [33],-21.6%
same,inhibition,[6]; [34],-58.4%
same,inhibition,[7]; at 0.5 µM,-23.8% (inactive)
same,inhibition,[7]; [35],-38.6%
same,inhibition,[7]; [36],-31%
same,inhibition,[7]; [37],-26.6%
same,inhibition,[7]; [38],-40.3%
same,inhibition,"[7]; single agent, at 5 µM",-22%
same,inhibition,[8]; at 0.5 µM,-5.43% (inactive)
same,inhibition,[8]; [39],-21.1%
same,inhibition,[8]; [40],-73.9%
same,inhibition,[9]; at 0.5 µM,-15.3% (inactive)
same,inhibition,[9]; [41],-17.8%
same,inhibition,[9]; [42],-10.3%
same,inhibition,[10]; at 0.5 µM,-6.51% (inactive)
same,inhibition,[10]; [43],-35.5%
same,inhibition,[10]; [44],-17.5%
same,inhibition,[11]; at 0.5 µM,-17.7% (inactive)
same,inhibition,[11]; [33],-12.9%
same,inhibition,[11]; [34],-95.4%
same,inhibition,[12]; at 0.5 µM,-32.6% (inactive)
same,inhibition,[12]; [45],-38.6%
same,inhibition,[12]; [46],-19.2%
same,inhibition,[12]; [47],-54.4%
same,inhibition,[12]; [48],12%
same,inhibition,[13]; [49],-3.82%
same,inhibition,[13]; at 0.5 µM,-19.6% (inactive)
same,inhibition,[13]; [50],4%
same,inhibition,[14]; at 0.5 µM,-18.2% (inactive)
same,inhibition,[14]; [51],-17.6%
same,inhibition,[14]; [52],-13.1%
same,inhibition,[15]; at 0.5 µM,-33.9% (inactive)
same,inhibition,[15]; [53],-18.2%
same,inhibition,"[15]; cisplatin combination, at 5 µM",3.57%
same,inhibition,[15]; [54],-9.17%
same,inhibition,"[15]; single agent, at 5 µM",-31.7%
same,inhibition,[16]; at 0.5 µM,-20.6% (inactive)
same,inhibition,"[16]; cisplatin combo, at 5 µM",-44.8%
same,inhibition,[16]; [55],-8.2%
same,inhibition,[16]; [33],-22.5%
same,inhibition,"[16]; single agent, at 5 µM",-11.4%
same,inhibition,[17]; at 0.5 µM,-45.1% (inactive)
same,inhibition,[17]; [30],-21.9%
same,inhibition,[17]; [31],-60.2%
same,inhibition,"[17]; single agent, at 0.05 µM",-41.1%
same,inhibition,"[17]; single agent, at 5 µM",-1.1%
NC(=S)NN=Cc1ncccc1N,fold change,[1]; [18],1.15 (inactive)
same,fold change,[1]; [19],0.619
same,cell count,[1]; [20],1840
same,cell count,[1]; [21],1600
same,z-score,[2]; [22],1.28
same,z-score,[2]; [23],3.3
same,inhibition,[3]; [24],-16.7% (inactive)
same,inhibition,[3]; [25],-2.55%
same,inhibition,[3]; [26],-23%
same,inhibition,[3]; [27],-3.08%
same,inhibition,[3]; [28],-29.8%
same,inhibition,[3]; [29],-31.8%
same,inhibition,"[4]; BGB combo, at 5 µM",85%
same,inhibition,[4]; at 0.5 µM,11.9% (inactive)
same,inhibition,"[4]; cisplatin combo, at 5 µM",80.1%
same,inhibition,[4]; [30],3.11%
same,inhibition,[4]; [31],14.3%
same,inhibition,"[4]; single agent, at 5 µM",84.5%
same,inhibition,"[5]; BGB IC20 combo, at 0.005 µM",-9.24%
same,inhibition,"[5]; BGB IC40 combo, at 0.005 µM",-38.2%
same,inhibition,"[5]; BGB IC40 combo, at 0.05 µM",-31.3%
same,inhibition,[5]; at 0.5 µM,-16.4% (inactive)
same,inhibition,"[5]; cisplatin combo, at 0.05 µM",-36.5%
same,inhibition,"[5]; cisplatin combo, at 0.5 µM",-17.6%
same,inhibition,"[5]; cisplatin combo, at 5 µM",-14.8%
same,inhibition,[5]; [32],-38.9%
same,inhibition,[6]; at 0.5 µM,-7% (inactive)
same,inhibition,[6]; [27],-3.08%
same,inhibition,[6]; [33],22.7%
same,inhibition,[6]; [34],-19.1%
same,inhibition,[7]; at 0.5 µM,-8.27% (inactive)
same,inhibition,[7]; [35],-17.3%
same,inhibition,[7]; [36],67.1%
same,inhibition,[7]; [37],-3.68%
same,inhibition,[7]; [38],77.8%
same,inhibition,"[7]; single agent, at 5 µM",84.1%
same,inhibition,[8]; at 0.5 µM,-55.6% (inactive)
same,inhibition,[8]; [39],-6.91%
same,inhibition,[8]; [40],-62.8%
same,inhibition,[9]; at 0.5 µM,-11.3% (inactive)
same,inhibition,[9]; [41],-13%
same,inhibition,[9]; [42],-15.8%
same,inhibition,[10]; at 0.5 µM,-4.48% (inactive)
same,inhibition,[10]; [43],-19.9%
same,inhibition,[10]; [44],-12.6%
same,inhibition,[11]; at 0.5 µM,-23.1% (inactive)
same,inhibition,[11]; [33],-11.4%
same,inhibition,[11]; [34],-13.5%
same,inhibition,[12]; at 0.5 µM,-24% (inactive)
same,inhibition,[12]; [45],-21.8%
same,inhibition,[12]; [46],39.5%
same,inhibition,[12]; [47],-34.4%
same,inhibition,[12]; [48],62.7%
same,inhibition,[13]; [49],56.4%
same,inhibition,[13]; at 0.5 µM,0.83% (inactive)
same,inhibition,[13]; [50],62.5%
same,inhibition,[14]; at 0.5 µM,13.8% (inactive)
same,inhibition,[14]; [51],17.9%
same,inhibition,[14]; [52],11.3%
same,inhibition,[15]; at 0.5 µM,-38.9% (inactive)
same,inhibition,[15]; [53],-29.3%
same,inhibition,"[15]; cisplatin combination, at 5 µM",-3.12%
same,inhibition,[15]; [54],-31.2%
same,inhibition,"[15]; single agent, at 5 µM",-27%
same,inhibition,[16]; at 0.5 µM,-9.8% (inactive)
same,inhibition,"[16]; cisplatin combo, at 5 µM",15.6%
same,inhibition,[16]; [55],-6.51%
same,inhibition,[16]; [33],3.15%
same,inhibition,"[16]; single agent, at 5 µM",-34.2%
same,inhibition,[17]; at 0.5 µM,10.3% (inactive)
same,inhibition,[17]; [30],-9.01%
same,inhibition,[17]; [31],19.9%
same,inhibition,"[17]; single agent, at 0.05 µM",29.3%
same,inhibition,"[17]; single agent, at 5 µM",63.9%
